DT40 TDP1 CPT – DT40-hTDP1 cell growth loss with CPT. chicken DT40 Tdp1-/-;hTDP1 cells + 20 nM CPT, ATP luminescence, 48 h. Potency, µM (highest dose often 46.2 µM), actives largely listed as inhibitors. 12% of 420,000 active. AID 686979; also: nearly all actives have a fitted effect of over 55% in size
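Chicken DT40 Tdp1-/- cells complemented with human TDP1, 400 cells/well, exposed to compounds plus 20 nM camptothecin for at least 48 h at 37 C; viability read as ATP content by CellTiter-Glo luminescence.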
IL-1B inflam inh – inhibitors of inflammasome signaling (IL-1 beta secretion); THP-1 LPS/ATP IL-1B secretion, AlphaLISA, 16 h; active compounds read low; activity change, % at 57.5 µM; 4.7% of 360,000 active; AID 743279; in the data active = activity change below about -50%; inconclusive = mostly about -30% to -49%
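Secreted IL-1B measured by AlphaLISA bead assay after 16 h compound exposure of THP-1 cells; compounds (final up to 57.5 uM) added 1 h before LPS (250 ng/mL) and ATP (1.25 mM) stimulation; lower signal means less secretion.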
RORg inh – ROR gamma (mouse) transcription inhibition; P51450; Drosophila S2 Gal4-RORgamma UAS-luciferase reporter, 20 h; Potency, µM (top dose mostly 53.6 µM), usual class: inhibitors; 5.4% of 310,000 active; also: nearly all actives have a fitted effect of over 60% in size
Target sequence (P51450 whole entry, looked up, the tested form may be a part): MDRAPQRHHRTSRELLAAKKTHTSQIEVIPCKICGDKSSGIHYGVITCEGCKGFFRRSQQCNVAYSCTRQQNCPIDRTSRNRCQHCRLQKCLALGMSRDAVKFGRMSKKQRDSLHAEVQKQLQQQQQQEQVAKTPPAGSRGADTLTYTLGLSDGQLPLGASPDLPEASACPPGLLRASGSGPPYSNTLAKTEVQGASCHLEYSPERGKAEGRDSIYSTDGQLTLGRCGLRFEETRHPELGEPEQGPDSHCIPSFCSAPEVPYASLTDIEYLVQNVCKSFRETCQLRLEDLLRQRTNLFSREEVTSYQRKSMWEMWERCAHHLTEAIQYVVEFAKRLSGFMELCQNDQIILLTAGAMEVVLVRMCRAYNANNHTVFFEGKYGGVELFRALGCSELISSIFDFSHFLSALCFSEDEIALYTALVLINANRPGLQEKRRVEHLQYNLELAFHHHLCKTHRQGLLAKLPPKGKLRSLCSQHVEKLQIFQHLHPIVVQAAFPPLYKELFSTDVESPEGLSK
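Using a luciferase readout, inhibitors were identified by reduced reporter activity in Drosophila cells coexpressing a copper-inducible Gal4–ROR gamma fusion and UAS-driven Photinus luciferase, incubated 20 hr after 700 uM copper sulfate.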
LDHA block – LDHA (human) enzyme inhibition; P00338; purified LDHA, NADH/diaphorase-resazurin fluorescence; active compounds read low; activity change, % (values are at about 110 or 230 µM); 0.15% of 480,000 active; AID 1347041; in the data active = activity change below about -30%; inconclusive = mostly about -25% to -30%
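Remaining NADH was detected by diaphorase (0.133 mg/mL) converting 37 µM resazurin to fluorescent resorufin, read at 0 and 20 minutes. The preceding 5-minute room-temperature reaction used 2 nM LDHA, 0.2 mM sodium pyruvate and 0.06 mM NADH at pH 7.4.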
Gal4-VP16 FLuc – counter-screen for ROR gamma inhibitors: Gal4-VP16 reporter | Drosophila S2 Gal4-VP16 UAS-luciferase, luminescence, 20 h | Potency, µM (doses to about 53.6 µM), actives largely listed as inhibitors | 3.5% of 310,000 active | AID 2546;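 also: Gal4-VP16 expression switched on by copper sulfate through the metallothionein promoter; nearly all actives have a fitted effect of over 50% in size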
DT40 TDP1 no CPT – qHTS for Inhibitors of human tyrosyl-DNA phosphodiesterase 1 (TDP1): qHTS in cells in absence of CPT. DT40 Tdp1-/- hTDP1 cells, no CPT, ATP luminescence, 48 h. Potency, µM (series often up to 46.2 µM), actives largely listed as inhibitors. 15% of 420,000 active; also: nearly all actives have a fitted effect of over 55% in size
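Stably hTDP1-transfected Tdp1-null chicken DT40 cells were treated with library compounds minus camptothecin and grown for at least 48 hr at 37 °C, after which cellular ATP was quantified by luminescence.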
Numbers stand for hits. In the library only some 18% were active in any assay of this set; here they are far more common. Unless noted, calls follow the shape of the dose curve; as a rule, active = well fitted curve in the direction sought with a large enough effect; inconclusive = small, poorly fitted or top-dose-only effect, or another doubt; inactive = no such curve, though single readings can be large; an effect the other way counts as inactive or inconclusive.

`CC(Sc1ccc(F)c(Cl)c1)C(=O)NC(C)(C)C` (stereo unspecified) gave LDHA block inactive.
For O=C(NC(=S)N1CCN(c2ccc(F)cc2)CC1)c1cccs1 the results were DT40 TDP1 CPT inconclusive, IL-1B inflam inh inactive, RORg inh 44.7µM, LDHA block inactive, Gal4-VP16 FLuc 0.562µM and DT40 TDP1 no CPT inconclusive.
Screening COc1cc(OC)c2c(C)cc(=O)oc2c1 returned DT40 TDP1 CPT inactive, IL-1B inflam inh inconclusive, RORg inh inactive, LDHA block inactive, Gal4-VP16 FLuc inactive and DT40 TDP1 no CPT inactive.
Screening COc1ccc(C)cc1NC(=O)c1ccc2c(c1)OCO2 returned DT40 TDP1 CPT inactive, IL-1B inflam inh inactive, RORg inh inactive, LDHA block inactive, Gal4-VP16 FLuc inactive and DT40 TDP1 no CPT inactive.
For CCOC(=O)c1ccc(NC(=O)CSC2=NN3CCCC(=O)N=C3S2)cc1 the results were DT40 TDP1 CPT 20.6µM, IL-1B inflam inh inactive, RORg inh inactive, LDHA block inactive, Gal4-VP16 FLuc inactive and DT40 TDP1 no CPT inconclusive.
CCOC(=O)C(NC(=O)/C=C/c1cccs1)C(=O)OCC was read as LDHA block inactive.
COc1ccc(N2CCC(CNC(=S)Nc3cc(C)ccc3C)C2)cc1 (stereo unspecified) was read as DT40 TDP1 CPT 16.4µM, IL-1B inflam inh inactive, RORg inh 1.78µM, LDHA block inactive, Gal4-VP16 FLuc 10µM and DT40 TDP1 no CPT 16.4µM.
For CCN1CCN(CCNC(=O)c2ccc3c(c2)N(Cc2cccc(Cl)c2)C(=O)c2ccccc2S3=O)CC1 (stereo unspecified) the results were DT40 TDP1 CPT inactive, IL-1B inflam inh -55, RORg inh inactive, LDHA block inactive, Gal4-VP16 FLuc inactive and DT40 TDP1 no CPT inactive.
`O=C(Cc1ccccc1)N/N=C/c1ccc2cccc(O)c2n1` gave DT40 TDP1 CPT 2.1µM, IL-1B inflam inh inactive, RORg inh 7.9µM, LDHA block inactive, Gal4-VP16 FLuc inconclusive and DT40 TDP1 no CPT 2.6µM.
`CCOC(=O)c1c(C)sc(-c2c(-c3ccc(OC)c(F)c3)[nH]c3c2c(=O)[nH]c(=O)n3C)c1O` gave DT40 TDP1 CPT 16µM, LDHA block inactive and DT40 TDP1 no CPT 16µM.
Screening COc1ccc(-c2ccc(-c3cc(=O)oc4cc(OC)c(OC)c(OC)c34)cc2)cc1F returned DT40 TDP1 CPT 18µM, IL-1B inflam inh inactive, RORg inh inactive, LDHA block inactive, Gal4-VP16 FLuc inactive and DT40 TDP1 no CPT 23µM.
Screening CCCC(=O)C1=C(O)C(c2cccc(Oc3ccccc3)c2)CCC1=O (stereo unspecified) returned DT40 TDP1 CPT inconclusive, IL-1B inflam inh inactive, RORg inh 13µM, LDHA block inactive, Gal4-VP16 FLuc inconclusive and DT40 TDP1 no CPT inconclusive.
For COc1cc(/C=N/NC(=O)c2ccc3c(c2)OCCO3)cc(Br)c1O the results were DT40 TDP1 CPT inactive, IL-1B inflam inh inactive, RORg inh 15.8µM, LDHA block inactive, Gal4-VP16 FLuc inconclusive and DT40 TDP1 no CPT inconclusive.
Screening CCCCC(CC)COc1ccc(C(C)=O)cc1 (stereo unspecified) returned LDHA block inactive.
O=C(CC(Nc1ccc(Cl)cc1Cl)C(=O)O)c1ccccc1 (stereo unspecified) was read as DT40 TDP1 CPT inconclusive, IL-1B inflam inh inactive, RORg inh 12.6µM, LDHA block inactive, Gal4-VP16 FLuc inconclusive and DT40 TDP1 no CPT inconclusive.
Screening Cc1cc(C)nc(Sc2ccc([N+](=O)[O-])cc2[N+](=O)[O-])n1 returned DT40 TDP1 CPT 1.3µM, IL-1B inflam inh -60, RORg inh 8.9µM, LDHA block inactive, Gal4-VP16 FLuc inconclusive and DT40 TDP1 no CPT 1µM.
For CCN(CC)CCOC(=O)CCc1cccc2ccccc12 the results were DT40 TDP1 CPT inactive, IL-1B inflam inh inactive, RORg inh inactive, LDHA block inactive, Gal4-VP16 FLuc inactive and DT40 TDP1 no CPT inactive.
Screening CCC1(C)NC(=O)N(NC(=O)c2nn(C)c(=O)c3ccccc23)C1=O (stereo unspecified) returned LDHA block inactive.
COc1cccc(CCC(=O)Nc2cccc(S(=O)(=O)N3CCCC3)c2)c1OC was read as DT40 TDP1 CPT inconclusive, IL-1B inflam inh inactive, LDHA block inactive and DT40 TDP1 no CPT inconclusive.
Screening Cc1nnc(SCC(=O)NNC(=O)c2ccccc2)n1-c1ccccc1 returned DT40 TDP1 CPT inactive, IL-1B inflam inh inactive, RORg inh inactive, LDHA block inactive, Gal4-VP16 FLuc inactive and DT40 TDP1 no CPT inactive.
For Cc1cc(NC(=O)COc2ccccc2C(=O)c2cc(C#N)c(=O)n(C(C)C)c2)ccc1N1CCCC1 the results were LDHA block inactive.
For COc1ccc2[nH]c3c(c2c1)CCN1C(=O)N([C@@H](C)C(=O)NC2CC2)C(=O)[C@]31C the results were DT40 TDP1 CPT inactive, IL-1B inflam inh inactive, RORg inh inactive, LDHA block inactive, Gal4-VP16 FLuc inactive and DT40 TDP1 no CPT inconclusive.
`Cc1cccc(NC(=O)COC(=O)c2cccc3c2C(=O)c2ccccc2C3=O)c1C` gave DT40 TDP1 CPT inconclusive, IL-1B inflam inh inactive, RORg inh inactive, LDHA block inactive, Gal4-VP16 FLuc inactive and DT40 TDP1 no CPT 16.4µM.
`COC(=O)[C@]1(C)CCC[C@@]2(C)C3CC[C@]4(OC(C)=O)C[C@@]3(CCC21)CC4=O` (stereo partly specified) gave DT40 TDP1 CPT 20.6µM, IL-1B inflam inh inactive, LDHA block inactive and DT40 TDP1 no CPT inconclusive.
`Cc1ccc(S(=O)(=O)N(C)C)cc1NC(=O)c1nn(-c2ccccc2)c(=O)c2ccccc12` gave LDHA block inactive.
CCOC(=O)N1CCN(C(=O)CSCC(=O)Nc2nc(-c3cccs3)cs2)CC1 was read as DT40 TDP1 CPT inconclusive, IL-1B inflam inh inactive, RORg inh inconclusive, LDHA block inactive, Gal4-VP16 FLuc inactive and DT40 TDP1 no CPT inconclusive.
For Cc1ccc(NCC(=O)Nc2ccc(F)c(Cl)c2)cc1S(=O)(=O)N1CCOCC1 the results were DT40 TDP1 CPT inconclusive, IL-1B inflam inh inactive, LDHA block inactive and DT40 TDP1 no CPT 21µM.
Screening CCOC(=O)C1(CC2CC2)CCN(Cc2cn[nH]c2-c2cccc(F)c2)CC1 returned DT40 TDP1 CPT inconclusive, IL-1B inflam inh inactive, RORg inh inactive, LDHA block inactive, Gal4-VP16 FLuc inactive and DT40 TDP1 no CPT 18µM.

Screening data from PubChem BioAssay.
